From PubChem BioAssay come the findings set out here.

Molecules are shown by their SMILES. Values without a mark were called inactive. The rule behind the calls is not given here.

The inhibition is how much of the control response was suppressed.

Pantothenate synthetase (Mycobacterium tuberculosis (strain ATCC 25618 / H37Rv)), sequence (P9WIL5 whole entry, looked up): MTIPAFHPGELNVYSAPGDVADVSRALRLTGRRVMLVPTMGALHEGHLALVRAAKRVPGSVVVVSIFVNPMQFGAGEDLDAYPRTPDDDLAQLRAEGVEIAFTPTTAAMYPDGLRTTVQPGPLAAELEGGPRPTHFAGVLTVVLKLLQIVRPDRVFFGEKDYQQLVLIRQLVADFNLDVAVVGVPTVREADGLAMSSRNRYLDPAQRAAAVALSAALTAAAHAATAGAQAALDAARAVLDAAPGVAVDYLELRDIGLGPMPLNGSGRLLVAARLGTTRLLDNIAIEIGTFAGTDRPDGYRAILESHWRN

The assay addresses Pantothenate synthetase (Mycobacterium tuberculosis (strain ATCC 25618 / H37Rv)) (UniProt P9WIL5). Nature of the assay: Recombinant Mtb pantothenate synthetase (PanC) inhibitors, coupled enzyme, confirmatory (AID 375).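 Note: 0% = full reaction with vehicle and 100% = no enzyme background.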 The conditions noted are these: coupled enzyme assay; at 10 µM, active compounds read high.
In the case of `CCOCCCNCC(=O)N1CCN(S(=O)(=O)c2ccc(C)cc2)CC1`, the inhibition was 0%.

As for `CC(=O)c1cccc(S(=O)(=O)NCC(c2ccco2)N2CCCCC2)c1` (stereo not given), the inhibition was 0%.

On to `Cn1c(SCC(=O)Nc2ccc3c(c2)OCO3)nnc1-c1cnccn1`, for which the inhibition is 1%.

On to `Cc1ccc(C(=O)/C=C/Nc2cccc(O)c2)cc1`, for which the inhibition was 8%.

Regarding `CCOC(=O)N1CCC(c2cc(=O)n3[nH]c(C)c(-c4ccc(F)cc4)c3n2)CC1`, the inhibition is 0%.

As to `CCOc1ccc(-c2nnc3sc(-c4c(OC)cccc4OC)nn23)cc1`, the inhibition was 0%.

`O=C(COc1ccc(S(=O)(=O)NC2CCCCC2)cc1)NCc1ccccn1`: the inhibition is 0%.

Turning to `CCOC(=O)c1c(C)oc2ccc(OCC(N)=O)cc12`, the inhibition was 0%.

As to `Cn1c(=O)n(CC(=O)OCc2ccccc2)c(=O)c2c1nc1n2CCCN1C1CCCCC1`, the inhibition is 0%.

As to `CCCC1(CCC)NC(=O)NC1=O`, the inhibition was 0%.

Turning to `COc1ccc(CC(=O)N2CCOCC2)cc1OC`, the inhibition was 2%.

With `Cc1ccc(NC(=O)C2CCCNC2=O)nc1` (stereo not given), the inhibition was 0%.

For the compound `Cc1ccc(-c2nn(-c3ccccc3)cc2/C=C(\C#N)c2cccc(C#N)c2)o1`, the inhibition was 0%.

In the case of `Nc1ncnc2nc(Sc3ccc(Cl)cc3)[nH]c12`, the inhibition was 0%.

As to `CC1Cc2ccccc2N1S(=O)(=O)c1ccc2c(c1)n(C)c(=O)c(=O)n2C` (stereo not given), the inhibition was 0%.

On to `CCOCCCNC(=O)Cn1cc2c(n1)CCCCC2`, for which the inhibition was 2%.

For the compound `CCOC(=O)C1CCCN(C(=O)c2cc3c(-c4cccc(OC)c4)nn(C)c3s2)C1` (stereo not given), the inhibition is 0%.

Take `CN(C)CCOC(c1ccccc1)c1ccccc1` (tested in a mixture with another compound): the inhibition is 0%.

Take `COc1ccc(Cc2nnc(NC(=O)Cc3cccs3)s2)cc1`: the inhibition is 0%.

In the case of `CC(C(=O)N1CCCCC1)n1sc2ccccc2c1=O` (stereo not given), the inhibition was 0%.

In the case of `O=C(O)CCCCCNc1nc(=S)[nH]c2ccccc12`, the inhibition is 0%.

Consider `CSc1ccc(S(=O)(=O)Nc2cccc(F)c2)cc1`, for which the inhibition is 0%.

For `COc1cc(C2c3c(n[nH]c3C)C(=O)N2c2ccc(Br)cc2)ccc1O` (stereo not given), the inhibition is 4%.

With `COCCCNC(=O)Cn1cc2c(n1)CCC(C)C2` (stereo not given), the inhibition is 3%.

As to `Cc1ccc(C)c(SCC(=O)Nc2nnc(-c3ccccc3)o2)c1`, the inhibition is 10%.

Consider `COc1cccc(OC)c1C(=O)n1nc(C)cc1C`, for which the inhibition is 6%.

As for `COc1ccc(NC(=O)C2Cc3ccccc3C(=O)O2)cc1` (stereo not given), the inhibition is 0%.

For `Cc1ccc2nc(SCC(=O)NCc3ccco3)c(C#N)cc2c1`, the inhibition is 0%.

Take `CC(=O)c1sc(NC(=O)C2COc3ccccc3O2)nc1C` (stereo not given): the inhibition was 3%.

In the case of `Cc1ccccc1Cn1nc(C)c(NC(=O)c2noc3c2CCCC3)c1C`, the inhibition was 5%.

Take `CCN(CC)CC(=O)Nc1ccc(-c2nc3cc(NC(=O)CN(CC)CC)ccc3o2)cc1`: the inhibition is 7%.

For the compound `O=C(NCCN1CCN(c2ccccc2)CC1)c1ccc(NC(=O)C2CCCO2)cc1` (stereo not given), the inhibition was 2%.

`c1ccc2[nH]c(-c3cscn3)nc2c1`: the inhibition was 0%.

Take `Cc1ccc(-n2nnnc2SCC(=O)c2cc(C)n(-c3cc(C)on3)c2C)cc1`: the inhibition was 4%.

In the case of `CC1CCN(C(=O)CSc2nnc(-c3ccc(S(=O)(=O)N4CCOCC4)cc3)n2C)CC1`, the inhibition was 4%.

With `COC(=O)C1CCN(C(=O)NC(C)(C)C)CC1`, the inhibition was 6%.

On to `Cc1nc2ccc(S(=O)(=O)NC(C(=O)N3CCCC3)C(C)C)cc2s1` (stereo not given), for which the inhibition is 0%.

As to `Clc1ccc(C2Nc3ccccc3-n3cccc32)cc1` (stereo not given), the inhibition is 0%.

With `COC(=O)[C@H](C)NC(=O)NCc1ccc(F)cc1`, the inhibition was 1%.

Turning to `Cc1cc2ccccc2c(=O)n1CC(=O)Nc1ccc2c(c1)OCO2`, the inhibition was 0%.
